Experimental findings from PubChem BioAssay (NCATS) are described below.

Inconclusive results are not listed. Entries that show only a call come without a potency. Calls of active or inactive are those of the source. The call rests on the fitted dose curve.
Potency means the concentration at half of the fitted maximal effect.

This assay deals with Nucleoprotein (Lymphocytic choriomeningitis virus (strain Armstrong)) (UniProt P09992). Description: qHTS for Inhibitors of the Functional Ribonucleoprotein Complex (vRNP) of Lymphocytic Choriomeningitis Arenaviruses (LCMV): LCMV Primary Screen - GLuc reporter signal (AID 1347086). Further: nearly all actives have a fitted effect of over 70% in size. The settings on record: LCMV minigenome vRNP cell assay, Gaussia luciferase reporter; series mostly up to 57.5 µM. For orientation: In qHTS, concentration-response curves come from the screen itself.
Nucleoprotein (Lymphocytic choriomeningitis virus (strain Armstrong)), sequence (P09992 whole entry, looked up): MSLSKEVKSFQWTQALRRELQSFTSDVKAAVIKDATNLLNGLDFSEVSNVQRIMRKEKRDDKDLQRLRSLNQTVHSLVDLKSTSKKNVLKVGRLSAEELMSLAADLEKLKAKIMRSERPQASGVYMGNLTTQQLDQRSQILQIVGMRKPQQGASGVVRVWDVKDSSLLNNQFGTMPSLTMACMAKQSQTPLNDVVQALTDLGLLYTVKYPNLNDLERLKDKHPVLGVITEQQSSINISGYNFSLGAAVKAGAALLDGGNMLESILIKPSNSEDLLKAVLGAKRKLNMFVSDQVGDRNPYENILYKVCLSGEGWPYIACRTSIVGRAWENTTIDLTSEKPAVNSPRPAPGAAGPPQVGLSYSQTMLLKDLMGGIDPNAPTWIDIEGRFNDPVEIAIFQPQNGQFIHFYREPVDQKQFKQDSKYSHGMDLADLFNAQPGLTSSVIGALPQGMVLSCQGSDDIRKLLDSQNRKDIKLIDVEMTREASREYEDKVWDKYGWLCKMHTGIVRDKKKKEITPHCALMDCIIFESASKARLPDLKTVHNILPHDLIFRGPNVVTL
`CC(=O)Oc1ccccc1C(=O)O`: the Potency entry was “inactive”. Consider `COc1ccccc1O`, for which the Potency entry is “inactive”. The entry for `CC(C[N+](C)(C)C)OC(N)=O` (stereo not given) is “inactive”. On to `COc1cc(Nc2ncc3c(n2)-c2ccc(Cl)cc2C(c2c(F)cccc2OC)=NC3)ccc1C(=O)O`, for which the Potency entry is “inactive”. With `CC(C)(C)c1cc(C(C)(C)C)c(NC(=O)c2c[nH]c3ccccc3c2=O)cc1O`, the Potency entry was “inactive”. Regarding `CS(=O)(=O)c1cccc(CNc2nc(Nc3ccc4c(c3)CCC(=O)N4)ncc2C(F)(F)F)c1`, the Potency entry was “inactive”. With `CC(C)C[C@H](NC(=O)[C@@H](O)[C@H](N)Cc1ccccc1)C(=O)O`, the Potency entry is “inactive”.

As for `COc1ccc(CC2SC(=O)NC2=O)cc1C(=O)NCc1ccc(C(F)(F)F)cc1` (stereo not given), the Potency result is “inactive”. Consider `Nc1ccccc1NC(=O)c1ccc(CNc2nccc(-c3cccnc3)n2)cc1`, for which the Potency entry is “inactive”. For `CN(C)c1ccc(N=NS(=O)(=O)O)cc1`, the Potency result was “inactive”. On to `CN(C)CCN(C)C(=O)c1ccc(NC(=O)Nc2ccc(-c3nc(N4CCOCC4)c4ccn(CC(F)(F)F)c4n3)cc2)cc1`, for which the Potency is 76.9 nM (active). Turning to `O=C(O)CNC(=O)CNC(=O)CNC(=O)CSC(=O)c1ccccc1`, the Potency entry is “inactive”.

Turning to `N#Cc1c(O)c2c(-c3ccc(-c4ccccc4O)cc3)csc2[nH]c1=O`, the Potency entry was “inactive”. With `CCc1c(C)[nH]c2c1C(=O)C(CN1CCOCC1)CC2` (stereo not given), the Potency result was “inactive”.

For the compound `Nc1cccc(S(=O)(=O)N2CCCN(S(=O)(=O)c3ccc4c(c3)OCCO4)CC2)c1`, the Potency result is “inactive”.

As for `CC1(C)OC2=C(C(=O)c3ccccc3C2=O)[C@H](NCc2ccccc2)[C@H]1O`, the Potency is 863 nM (active).

Regarding `CC(C)(C(=O)NCC(F)(F)C(F)(F)F)C(=O)N[C@@H]1C(=O)Nc2ccccc2-c2ccccc21`, the Potency is 10900 nM (active). As to `CCCCC(CC)COC(=O)c1ccccc1C(=O)O` (stereo not given), the Potency result is “inactive”. For `CC(=O)Oc1cccc(C)c1`, the Potency entry is “inactive”.

Regarding `NCCCC(N)(C(=O)O)C(F)F` (stereo not given), the Potency entry is “inactive”. For the compound `[O-][n+]1cccc(CO)c1`, the Potency entry was “inactive”. For `CCN1CCN(Cc2ccc(-c3cc4c(N[C@H](C)c5ccccc5)ncnc4[nH]3)cc2)CC1`, the Potency entry was “inactive”. Regarding `CCCCCCCC(=O)OCC(O)CO` (stereo not given), the Potency entry was “inactive”. On to `COc1ccc2c(c1)CC[C@H]1[C@@H]2CC[C@]2(C)[C@@H](NCCCCCCN3C(=O)C=CC3=O)CC[C@H]12`, for which the Potency result was “inactive”. In the case of `Cc1ccccc1N=Nc1ccc(N=Nc2c(O)ccc3ccccc23)c(C)c1`, the Potency result is “inactive”.

Consider `COc1cccc(OC)c1-c1cc(C(=O)NC2(C(=O)O)C3CC4CC(C3)CC2C4)nn1-c1ccnc2cc(Cl)ccc12` (stereo not given), for which the Potency entry is “inactive”. As for `OCCC#Cc1nc(-c2ccc(F)cc2)c(-c2ccncc2)n1CCCc1ccccc1`, the Potency result was “inactive”. To `CC(=O)NC(C)c1ccc(Oc2ccc(OC(C)C)cc2)cc1` (stereo not given) belongs “inactive”; to `NC(=O)C1CCCc2c1[nH]c1ccc(Cl)cc21` (stereo not given), “inactive”; to `CC(=O)Nc1ccc(O)cc1`, “inactive”. In the case of `N[C@H]1C(O)O[C@H](CO)[C@@H](O)[C@@H]1O` (stereo not given in full), the Potency entry was “inactive”. For the compound `N#C/C(=C1\SCC(c2ccccc2Cl)S1)n1ccnc1` (stereo not given), the Potency entry was “inactive”.

Take `CC1=C(C/C=C(\C)CCC[C@H](C)CCC[C@H](C)CCCC(C)C)C(=O)c2ccccc2C1=O`: the Potency result was “inactive”. With `CC[N+](C)(CC)CCOC(=O)C(O)(c1ccccc1)C1CCCCC1` (stereo not given), the Potency result is “inactive”. Consider `Cc1ccccc1C(C(=O)NC1CCCC1)N(C(=O)Cn1cnc2ccccc21)c1cccc(F)c1` (stereo not given), for which the Potency result is “inactive”. Take `OCCCc1ccccc1`: the Potency entry was “inactive”. The entry for `OC[C@H]1O[C@@H](n2cnc3c2NC=NC[C@@H]3O)C[C@H]1O` is “inactive”. On to `CC1=C(/C=C/C(C)=C/C=C/C(C)=C/C(=O)O)C(C)(C)CCC1`, for which the Potency entry was “inactive”.

As for `CC(C)(C)c1cc(C(=O)O)c(NC(=O)Nc2ccc3[nH]ncc3c2)s1`, the Potency result was “inactive”. As for `CCCCCCCCCCCCCC(=O)OC(C)C`, the Potency entry was “inactive”.
